Experimental data as given in PubChem BioAssay (NCI).
The panel holds about 79,000 compounds, 15% with a hit somewhere; the sample as a whole holds those more often. No stated cut-off is given here; in the data, active means growth inhibition above about 70%; inactive means the rest.

Assays:
[1] = NCI Yeast Anticancer Drug Screen. Data for the rad50 strain (AID 155);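 further: 0% = growth of vehicle-only cultures of the same strain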; conditions: S. cerevisiae rad50 strain growth inhibition; at 50.0 µM; hits give high values
Summary of the method: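 Compounds were tested on a yeast strain with an engineered DNA damage repair alteration; the reported value is growth inhibition normalised to vehicle treatment.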

[2] = NCI Yeast Anticancer Drug Screen. Data for the mec2-1 strain (AID 157); conditions: S. cerevisiae mec2-1 strain, at 50.0 µM, hits give high values
Summary of the method: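 Readout is yeast growth inhibition, normalised to vehicle-treated controls, in the mec2-1 strain exposed to compound.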

[3] = NCI Yeast Anticancer Drug Screen. Data for the sgs1 mgt1 strain (AID 161);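 further: 0% = growth of cultures given vehicle only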; conditions: S. cerevisiae sgs1 mgt1 strain, at 50.0 µM, hits give high values
Summary of the method: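 This yeast growth screen uses a strain with defined DNA-repair lesions; compound-treated growth is compared with vehicle-treated growth.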

[4] = NCI Yeast Anticancer Drug Screen. Data for the cln2 rad14 strain (AID 165);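 further: 0% = growth equal to vehicle treated cultures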; conditions: S. cerevisiae cln2 rad14 strain, at 50.0 µM, hits give high values
Summary of the method: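 Relative to vehicle controls, growth inhibition of compound-treated cln2 rad14 yeast was recorded.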

[5] = NCI Yeast Anticancer Drug Screen. Data for the bub3 strain (AID 167); conditions: S. cerevisiae bub3 mutant strain, at 50.0 µM, hits give high values
Summary of the method: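 Growth of a checkpoint-deficient yeast mutant is measured after compound exposure. Values represent inhibition relative to vehicle.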

[6] = NCI Yeast Anticancer Drug Screen. Data for the mlh1 rad18 strain (AID 175); conditions: S. cerevisiae mlh1 rad18 strain growth inhibition; at 50.0 µM; hits give high values
Summary of the method: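 Test agents were incubated with a yeast strain of defined genotype (DNA damage repair defect). Inhibition of growth was derived by comparison with vehicle-exposed cultures.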

Measured: growth inhibition

O=C1CC2CC1C1CC(Br)C(Br)C21 (stereo not given)
inactive: [1] -2.9% | [2] -17.3% | [3] -8.8% | [4] -4.85% | [5] -15.7% | [6] -1.1%

COc1ccc(C(=O)/C=C/c2ccc(OCCSCCCCCCCCCCSCCOc3ccc(/C=C/C(=O)c4ccc(OC)c(OC)c4)cc3)cc2)cc1OC
inactive: [1] -44.4% | [2] -26.1% | [3] -28.2% | [4] -6.35% | [5] -29.6% | [6] -53.6%

CC1(C)OC2C(=O)O[C@H](CO)C2O1 (stereo not given in full)
inactive: [1] -2.7% | [2] 9.5% | [3] -2.9% | [4] 24.6% | [5] 7.3% | [6] 16.4%

O=C(NCCc1c[nH]c2ccccc12)C(F)(F)F
inactive: [1] -15.8% | [2] 7.6% | [3] 18.2% | [4] 6.85% | [5] 29.2% | [6] 0.3%

CCCCC(NC(=O)OCc1ccccc1)C(=O)NC(Cc1c[nH]c2ccccc12)C(=O)O (stereo not given)
inactive: [1] 37.6% | [2] 3.9% | [3] 14.7% | [4] 17.8% | [5] 0.4% | [6] 9.25%

CSC(=NCCCCN=C(NS(=O)(=O)c1ccc(Cl)cc1)SC)NS(=O)(=O)c1ccc(Cl)cc1
inactive: [1] -18.1% | [2] -27% | [3] -16.9% | [4] 13.9% | [5] -8.8% | [6] -11.2%

O=S1C=Cc2ccccc21 (stereo not given)
inactive: [1] 9.8% | [2] 20.6% | [3] 13.1% | [4] 5.8% | [5] -0.7% | [6] 7.1%

Cc1cc(=O)oc2ccccc12
inactive: [1] 8.8% | [2] 0.6% | [3] 10.9% | [4] -3.1% | [5] 4.6% | [6] 1.55%

O=CNC(CSC(=O)c1ccccc1)C(=O)O (stereo not given)
inactive: [1] -0.35% | [2] -3.75% | [3] -7.2% | [4] -15.2% | [5] -11.7% | [6] -12.7%

C=C(C)C(=O)OCCOCCOCCOC(=O)C(=C)C
inactive: [1] 8.4% | [2] -19.2% | [3] -9.75% | [4] 3% | [5] -7.7% | [6] 4.5%

OCCCCC1COC(c2ccccc2)O1 (stereo not given)
inactive: [1] 2.55% | [2] -14.6% | [3] -10.9% | [4] -35% | [5] -16.6% | [6] 1.1%

Cn1c(=O)c2c(n(C)c1=O)n(C)c(=O)n2C
inactive: [1] 18.3% | [2] 8.25% | [3] -18.9% | [4] 12.7% | [5] 1.85% | [6] 15.9%

CSc1nc2c(nc(N)n2C2OCC(O)C(O)C2O)c(=O)[nH]1 (stereo not given)
inactive: [1] -19.2% | [2] -5.2% | [3] -12.5% | [4] -15% | [5] -5.65% | [6] -29.2%

O=C(N/N=C\c1cccnc1)Nc1ccc(N=Nc2ccccc2)cc1
inactive: [1] 12% | [2] 12.5% | [3] -1.9% | [4] -9.2% | [5] 11.9% | [6] 23.1%

O=C(N/N=C\c1ccc2c(c1)CCC2)c1cccc2ccccc12
inactive: [1] -5.9% | [2] 1.35% | [3] -11.9% | [4] -6.1% | [5] 10.2% | [6] -2.9%

O=NN(C(=O)NCCCl)c1[nH]c(=O)ncc1Br
inactive: [1] -8.6% | [2] -13.7% | [3] -16% | [4] -25.4% | [5] -7.95% | [6] -6.7%

Cc1ccccc1NC(=O)Nc1ccccc1C
inactive: [1] -3.8% | [2] -15.3% | [3] 3.45% | [4] -23% | [5] -20.2% | [6] -11.9%

COc1cc(/C=C2/Cc3ccccc3C2=O)ccc1O
inactive: [1] 47% | [2] 24.1% | [3] 20.4% | [4] 22.9% | [5] 26.7% | [6] 26.6%

O=C(N/N=C/c1ccccc1[O-])c1ccccc1O.O=C(N/N=C/c1ccccc1[O-])c1ccccc1O.[Fe+2]
inactive: [1] 6.45% | [2] -10.1% | [3] -1.5% | [4] 19.3% | [5] -19.6% | [6] 9.5%

C=[N+](CNC(=O)CNC(=O)C(Cc1ccc([N+](=O)[O-])cc1)NC(=O)OC(C)(C)C)C(=O)CNC(=O)C(Cc1ccc([N+](=O)[O-])cc1)NC(=O)OC(C)(C)C (stereo not given)
inactive: [1] -23.1% | [2] -28% | [3] -29.4% | [4] 3.3% | [5] -12.2% | [6] -18.8%

CO[C@@]12C[C@@H](C)C3=CCC(C)=C3CC1=C(C)C(=O)O2
inactive: [1] 8.9% | [2] -4.05% | [3] 16.6% | [4] 2.9% | [5] 26.4% | [6] -68.3%

COc1cccc(C(N)C(=O)O)c1 (stereo not given)
inactive: [1] -22.9% | [2] -16.2% | [3] -5.25% | [4] -26.2% | [5] -12.4% | [6] -17.4%

CC(C)SC(CC(O)C(O)COC(=O)c1ccccc1)SC(C)C (stereo not given)
inactive: [1] -8.05% | [2] -0.15% | [3] 6.15% | [4] -8.35% | [5] -4.7% | [6] 17.8%

O=C1C2=C(Nc3cc([N+](=O)[O-])ccc3N2)OC1c1ccc2c(c1)OCO2 (stereo not given)
inactive: [1] -10.4% | [2] -16.9% | [3] -15.1% | [4] 5.75% | [5] -28.2% | [6] -5.45%

C=C1C(=O)OC2/C=C(\C)C(O)CC(O)C(C)(O)CC(OC(=O)/C(C)=C/C)C12 (stereo not given)
inactive: [1] -0.7% | [2] -25.2% | [3] -10.4% | [4] 14.1% | [5] 6.5% | [6] -10.8%

Nc1cccc2nsnc12
inactive: [1] 3% | [2] -36.6% | [3] -42.2% | [4] 30.1% | [5] -5.05% | [6] -15.7%

Cc1cccc(NS(=O)(=O)c2ccc3c(c2)OCCOCCOCCOCCO3)c1
inactive: [1] 1.65% | [2] -11.1% | [3] 7.05% | [4] -28% | [5] -11.4% | [6] -9.45%

CCCCOc1ccc(Br)cc1
inactive: [1] 12.3% | [2] 5.4% | [3] 7.6% | [4] 8.1% | [5] 3.1% | [6] -15.1%

CCC(=O)Oc1ccc([N+](=O)[O-])cc1[N+](=O)[O-]
inactive: [1] 38.6% | [2] 30.6% | [3] 49.3% | [4] 26.6% | [5] -0.5% | [6] 21.6%

O=C(CCCCCCC(=O)C[N+]12CCC(CC1)C(O)C2)C[N+]12CCC(CC1)C(O)C2 (stereo not given)
inactive: [1] 39.1% | [2] 4.2% | [3] 21.1% | [4] 0.5% | [5] 3.6% | [6] 15.6%

C=C(CO)[C@H]1Oc2ccc(C(C)=O)cc2[C@@H]1O
inactive: [1] -16.1% | [2] -10.1% | [3] -24.6% | [4] 6.85% | [5] -10.7% | [6] -12.5%

Cc1ccc(OC/C=C/CS(=O)(=O)c2ccc(C)cc2)cc1
inactive: [1] -11.6% | [2] 10.3% | [3] 5.65% | [4] -23.2% | [5] -12.7% | [6] -28.6%

O=C(Nc1nc2c(ncn2C2OC(CO)C(O)C2O)c(=O)[nH]1)c1ccccc1 (stereo not given)
inactive: [1] 2.45% | [2] -26.9% | [3] -20.2% | [4] 11.6% | [5] 12.7% | [6] 15.6%

CCOC(=O)NC(Nc1ccc(C(=O)OCC)cc1)(C(F)(F)F)C(F)(F)F
inactive: [1] 0.25% | [2] 3.25% | [3] -15.2% | [4] -16% | [5] -13.2% | [6] 0.55%

COc1ccc2cc1Oc1ccc(cc1)CC1c3cc(c(OC)cc3CCN1C)Oc1c3c(cc4c1C(C2)N(C)CC4)OCO3 (stereo not given)
inactive: [1] 1.6% | [2] -14.3% | [3] -15.7% | [4] 4.65% | [5] 1.1% | [6] 3.45%

COc1cc2cc3c4cc(OC)c(OC)cc4cc[n+]3cc2cc1OC
inactive: [1] -4.5% | [2] -54.5% | [3] -2.8% | [4] -12.3% | [5] -15.8% | [6] -68%

c1ccc2c(c1)oc1cc3c(cc12)n1nnnc1c1cccn31
inactive: [1] 9% | [2] -1.25% | [3] -3.45% | [4] 16.4% | [5] 4.6% | [6] -7.8%

COc1ccccc1N(CN1C(=O)CCC1C(=O)O)C(C)=O (stereo not given)
inactive: [1] 9.2% | [2] 10.4% | [3] -4% | [4] 7.25% | [5] -9.1% | [6] -37.9%

O=C1CSC(/C(=C\c2ccc(Cl)cc2)c2nc3ccccc3[nH]2)=N1
inactive: [1] 11.3% | [2] 11.2% | [3] -4.15% | [4] 11.7% | [5] 12.2% | [6] 4.3%

CCC(=C(c1ccc(OCc2ccccc2)cc1)c1ccc(OCc2ccccc2)cc1)c1ccc(OC)cc1
inactive: [1] 14.7% | [2] -24.2% | [3] 9.45% | [4] -0.3% | [5] -20.8% | [6] -14.3%
